Data as given in ChEMBL document CHEMBL4296182, “CO-ADD screening of NIH NCI Diversity Set V”.
“And” between values parts separate entries of the source, which are not always exact repeats. Identical values can stand only once. For some assays here: Potency and affinity values are given separately.

Legend:
Staphylococcus aureus = assay: Antibacterial activity against Staphylococcus aureus MRSA ATCC 43300 (CO-ADD:GP_020); MIC in CAMBH media using NBS plates, by Resazurin F(560/590); assay type: functional; details: Concentration 20 uM, ASSAY_TEST Inhibition of Bacterial Growth, detection method Resazurin, Fluorescence (ex560/em590), MEDIA CAMHB, plate type 384well, CORNING #3640, time 18 hr
Acinetobacter baumannii = assay: Antibacterial activity against Acinetobacter baumannii ATCC 19606 (CO-ADD:GN_034); MIC in CAMBH media using NBS plates, by Resazurin F(560/590); assay type: functional; details: Concentration 20 uM, ASSAY_TEST Inhibition of Bacterial Growth, detection method Resazurin, Fluorescence (ex560/em590), MEDIA CAMHB, plate type 384well, CORNING #3640, time 18 hr
Escherichia coli = assay: Antibacterial activity against Escherichia coli ATCC 25922 (CO-ADD:GN_001); MIC in CAMBH media using NBS plates, by Resazurin F(560/590); assay type: functional; details: Concentration 20 uM, ASSAY_TEST Inhibition of Bacterial Growth, detection method Resazurin, Fluorescence (ex560/em590), MEDIA CAMHB, plate type 384well, CORNING #3640, time 18 hr
Klebsiella pneumoniae = details: Concentration 20 uM, ASSAY_TEST Inhibition of Bacterial Growth, detection method Absorption (OD600), MEDIA CAMHB, plate type 384well, NBS, CORNING #3640, time 18 hr
Candida albicans = details: 20 µM
Cryptococcus neoformans = details: Concentration 20 uM, ASSAY_TEST Inhibition of Fungal Growth, detection method Resazurin, Absorption (OD600-OD570), plate type 384well, NBS, CORNING #3640

| Compound | Inhibition (Staphylococcus aureus) | Inhibition (Acinetobacter baumannii) | Inhibition (Escherichia coli) | Inhibition (Klebsiella pneumoniae) | Inhibition (Candida albicans) | Inhibition (Cryptococcus neoformans) | Inhibition (Staphylococcus aureus; 18 h, 20 µM) | Inhibition (Acinetobacter baumannii; 18 h, 20 µM) | Inhibition (Klebsiella pneumoniae; 20 µM) | Inhibition (Cryptococcus neoformans; 20 µM) |
| --- | --- | --- | --- | --- | --- | --- | --- | --- | --- | --- |
| Nc1ccnn1-c1ccccc1 | 7.55% | -6.56% | 2.95% | 26.2% | 2.01% | -2.01% |  |  |  |  |
| O=S(=O)(Oc1ccc(Cl)cc1)c1cccc2cccnc12 | 11.37% | -12.19% | 8.94% | 7.96% | -1.21% | -3.12% |  |  |  |  |
| O=C(/C=C\c1ccc2ccccc2n1)c1cc(Cl)ccc1O | -11.69% | -4.27% | -19.12% | 3.11% | 16.4% | -1.96% |  |  |  |  |
| Oc1ccc2ccccc2c1/N=N/c1ccc(F)cc1 | 3.11% | 4.07% | -0.77% | 13.5% | -3.66% | -8.4% |  |  |  |  |
| CC(C)=CCC/C(C)=C\C(N)=O | -1.13% | -1.29% | 11.31% | -1.44% | -0.52% | -3.28% |  |  |  |  |
| CCCCCn1cnc2c(S)nc(N)nc21 | 4.88% | -14.99% | 12.21% | 5.23% | 1.29% | -16.43% |  |  |  |  |
| N#C/C(=C\c1cc(O)c(O)c(O)c1)C(N)=O | -3.49% | 6.06% | 5.21% | 9.86% | 5.49% | -11.36% |  |  |  |  |
| CCOC(=O)Cn1nc2oc(=O)c(CCN3CCN(c4ccccc4OC)CC3)c(C)c2c1C | 17.7% | -3.04% | 11.66% | 16.06% | 2.37% | -3.33% |  |  |  |  |
| Cn1c(N)c(/N=N/c2ccc(S(N)(=O)=O)cc2)c(=O)n(C)c1=O | 19.52% | 4.45% | 15.26% | 20.82% | 2.91% | -0.3% |  |  |  |  |
| Oc1ccnc(Nc2ccc(Cl)cc2)n1 | 11.15% | -11.5% | 6.59% | -5.88% | 0.12% | -10.08% |  |  |  |  |
| CCCN(CCC)CC(=O)N1CC(=O)Nc2ccccc21 | -18.07% | -3.41% | -10.49% | 8.75% | 3.75% | -3.68% |  |  |  |  |
| CC(C)NC(=O)c1ccc(C(C)C)cc1 | 10.05% | -9.59% | 11.28% | -3.37% | -0.32% | -8.3% |  |  |  |  |
| Cn1c(=O)c2c(nc(Cc3ccccc3)n2C)n(C)c1=O | 3.97% | 12.97% | -5.53% | 15.33% | 4.11% | -7.23% |  |  |  |  |
| CC(C)(C)C(=O)/C=C/c1ccc(Oc2ccccc2)cc1 | 7.11% | -6.09% | -4.94% | 20.89% | 4.03% | -10.02% |  |  |  |  |
| COc1ccc(/C(C#N)=C/c2ccccn2)cc1 | 30.75% | -12.49% | 21.69% | 10.64% | 7.54% | 8.53% |  |  |  |  |
| Oc1ccc(/N=N/c2nccs2)c(O)c1 | -2.42% | 12.54% | -3.78% | 17.07% | 29.2% | 2.7% |  |  |  |  |
| CC1(C)N=C(N)N=C(NCCCOc2ccc([N+](=O)[O-])cc2)N1.CCS(=O)(=O)O | 25.11% | -9.38% | 11.82% | 18.17% | -1.81% | -10.08% |  |  |  |  |
| CCOC(=O)c1cc(-c2cccnc2)nc2c(Cl)cc(Cl)cc12 | 15.12% | -10.84% | 5.86% | 9.75% | 4.8% | -6.65% |  |  |  |  |
| N=C(N)NC(=N)Nc1ccc(O)cc1 | 11.3% | -14.34% | 13.43% | 0.41% | 0.07% | -11.16% |  |  |  |  |
| c1ccc(CSc2nnc3c4ccccc4c4ccccc4c3n2)cc1 | -1.68% | 11.2% | 0.12% | 1.09% | 5.6% | -12.52% |  |  |  |  |
| Cc1cc(-c2ccc(N3C(=O)CC4(CCCC4)C3=O)c(C)c2)ccc1N1C(=O)CC2(CCCC2)C1=O | 2.65% | -13.47% | 9.87% | -0.13% | 4.32% | -5.08% |  |  |  |  |
| CCOP(=O)(OCC)/C(C#N)=C/c1c[nH]c2ccccc12 | 16.69% | 9.53% | -1.43% | 13.34% | -0.38% | -5.67% |  |  |  |  |
| Nc1ncnc2c1cnn2C1CCCCC1 | -0.45% | -2.92% | -6.81% | 9% | 1.58% | -3.99% |  |  |  |  |
| OC(COc1cccc2ccccc12)CN1CCN(c2ccc(Cl)cc2)CC1 (centres undefined) |  |  |  |  | 1.46% and -1.63% |  | 7.27% and -7.63% | 6.27% and 10.91% | 26.3% and 15.3% | -9.84% and -9.74% |
| CC(C)COC(=O)NC1c2ccccc2Oc2ccccc21 | 8.22% | -2.15% | 3.09% | 8.74% | 5.64% | -2.37% |  |  |  |  |

| Compound | Inhibition (Staphylococcus aureus) | Inhibition (Acinetobacter baumannii) | Inhibition (Escherichia coli) | Inhibition (Klebsiella pneumoniae) | Inhibition (Candida albicans) | Inhibition (Cryptococcus neoformans) | Inhibition (Staphylococcus aureus; 18 h, 20 µM) | Inhibition (Acinetobacter baumannii; 18 h, 20 µM) | Inhibition (Klebsiella pneumoniae; 20 µM) | Inhibition (Cryptococcus neoformans; 20 µM) |
| --- | --- | --- | --- | --- | --- | --- | --- | --- | --- | --- |
| O=C1c2ccccc2NC(c2cc(Cl)cc(Cl)c2O)N1CCc1ccccn1 (centres undefined) | 27.48% | -1.5% | 9.13% | 12.19% | 2.81% | -0.4% |  |  |  |  |
| Cc1cc2c(cc1C)N(C(=O)CCl)CC(=O)N2 | -15.91% | -11.28% | 5.03% | 7.32% | 2.46% | -7.55% |  |  |  |  |
| CC1=CC2=C(C=O)C(=O)[C@](C)(O)[C@@H](O)C2=CO1 | -0.76% | 11.76% | 8.5% | 9.69% | 4.9% | -12.05% |  |  |  |  |
| Cn1nc(NC(=O)C(F)(F)F)c2ncc(-c3ccc(Cl)cc3)nc21 | 20.42% | 13.75% | 1.31% | 13.33% | 2.95% | -3.57% |  |  |  |  |
| NS(=O)(=O)c1ccc(Nc2ccccc2)c([N+](=O)[O-])c1 | 4.64% | 12.63% | -4.87% | 9.32% | 7.16% | -1% |  |  |  |  |
| CC(=O)CC(=O)Nc1ccc2ccccc2c1 | -8% | 10.6% | 5.41% | 9.32% | 7.43% | -13.72% |  |  |  |  |
| C(=C\c1ccc(/C=C/c2ccccc2)nn1)/c1ccccc1 | 12.1% | 11.6% | 2.44% | 18.32% | 0.82% | -5.49% |  |  |  |  |
| C#C[C@]1(O)CC[C@H]2[C@@H]3CCC4=Cc5oncc5C[C@]4(C)[C@H]3CC[C@@]21C [DANAZOL] | -10.91% | 2.93% | 12.68% | 6.03% | 0.72% | -10.04% |  |  |  |  |
| Nc1ccc(SCc2nc3cccc4c3n2CCC4)cc1 | 3.62% | -8.53% | 10.5% | 16.5% | -0.32% | -14.91% |  |  |  |  |
| CC(C)C(=O)c1ccc(O)c(O)c1 | -0.55% | -3.52% | -12.2% | 9.02% | 3.31% | 21.92% |  |  |  |  |
| Cc1ccc(/N=N/c2ccc(C)cc2NC(=O)Nc2ccccc2F)cc1 | 3.8% | 6.73% | 1.93% | 9.05% | 6.78% | 3.6% |  |  |  |  |
| c1ccc(/N=N/N2CCOCC2)cc1 | 10.43% | -20.45% | 2.82% | 4.01% | 17.7% | -10.19% |  |  |  |  |
| CCCNC(=O)c1ccccc1C(=O)NC1(C(=O)NCCC)CCCC1 | 14.23% | 6.45% | 3.42% | 12.55% | -0.46% | -3.84% |  |  |  |  |
| NC(CSC1(c2cccc3ccccc23)c2ccccc2-c2ccccc21)C(=O)O (centres undefined) | 9.31% | -6.6% | 9.55% | 13.19% | 7.56% | -2.74% |  |  |  |  |
| O=C(Nc1ccc(F)cc1)OCCOc1ccc(Br)cc1 | 6.52% | 0.97% | -0.96% | 0.6% | 2.88% | 3.63% |  |  |  |  |
| COc1ccc(Nc2cc(C)nc(N)n2)cc1 | -7.83% | -5.29% | -4.32% | 2.7% | 1.31% | -3.23% |  |  |  |  |
| COc1ccc2c(c1)CCN1C2CCN2C(=O)CCC21 (centres undefined) | -11.91% | -4.71% | -9.16% | 7.62% | 3.14% | -4.03% |  |  |  |  |
| C#CCCOC(=O)Nc1ccccc1 | 2.35% | -10.74% | 7.7% | 4.67% | 2.19% | -13.66% |  |  |  |  |
| O=C(O)C1C2OC3C(OC(=O)C31)C2Br (centres undefined) | 25.96% | 9.29% | 24.67% | 4% | 4.3% | 11.09% |  |  |  |  |
| O=C(O)/C(=C/c1ccccc1)c1ccccc1 | 7.86% | -10.93% | 11.66% | 8.35% | 8.14% | -16.02% |  |  |  |  |
| COc1cc2c(NCCCCCO)ncnc2c(OC)c1OC | 13.68% | 10.53% | 6.4% | 13.53% | 0.91% | -4.07% |  |  |  |  |
| FC(F)(F)c1nc2nc(Cl)c(Cl)nc2n1CCCN1CCOCC1 | 14.57% | 9.11% | -16.14% | 4.93% | 5.42% | 38.81% |  |  |  |  |
| CC(=O)OCc1cc(-c2nc3ccccc3nc2O)nn1-c1ccc(Cl)cc1 | 8.25% | 12.91% | -18.97% | 4.82% | 4.91% | 44.96% |  |  |  |  |
| Cc1cnc2c(N)cc(C)c(C)c2c1 | 23.12% | -5.88% | 9.48% | 9.31% | 23.1% | -10.43% |  |  |  |  |
| CCCC1OC(c2cc3c(cc2Cl)OCO3)OCC1CC (centres undefined) | 3.15% | -17.34% | 11.31% | 6.46% | 5.6% | -15.5% |  |  |  |  |
